The text below walks through data of PubChem BioAssay (NCI).

Compounds without any hit were thinned out: in the full panel of roughly 83,000, 20% have a hit.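 Single-dose data. Exposure time 48 hours. Values below 10 considered active.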 Calls of active or inactive are those of the source.

The subject of the test is MDA-MB-231 breast. As to the kind of experiment: NCI-60 one-dose screen, 48 h (100 = growth as untreated, 0 = no growth, -100 = all killed). The conditions noted are these: 10 µM.
Turning to `CCN1CCN(CCC(=O)Nc2cccc(-n3cc(-c4ccncc4)c(-c4ccc(Cl)c(OC)c4)n3)c2)CC1`, the growth is 4.87% (active). The value for `O=C1/C=C/[C@@H](O)[C@@H]2C[C@@H](O)C[C@H]2/C=C/CCC[C@H](C(F)(F)F)O1` was -31.8% (active); that for `CC[C@@H](C(=O)[C@@H](C)[C@@H](O)[C@H](C)[C@@H]1O[C@@H]([C@@H](CC)C(=O)N(CC)CC)CC[C@@H]1C)C1O[C@]2(C=CC(=O)[C@]3(CC[C@@](C)([C@H]4CC[C@](O)(CC)[C@H](C)O4)O3)O2)[C@H](C)C[C@@H]1C` (some centres undefined) was 25.8% (inactive); that for `COc1ccc(-c2cc(-c3ccc(Cl)cc3)nc(SCCCCCCC(=O)NO)n2)cc1OC` was 70.8% (inactive).

`N#CCc1csc(Cc2ccccc2)n1`: the growth was 114% (inactive). Take `CC(C)(C)OC(=O)CN1CCc2c(sc3ncnc(N/N=C/c4ccccc4Br)c23)C1`: the growth is 65.5% (inactive). The value for `CC(CN(C)C)Oc1ccccc1NC1=C(Cl)C(=O)C(Nc2ccccc2OC(C)CN(C)C)=C(Cl)C1=O` (centres undefined) was -77.5% (active); that for `Nc1ccn(Cc2nnc(CCC(=O)c3nc4ccccc4[nH]3)o2)c(=O)n1` was 87.3% (inactive).

As to `CC(C)(C)OC(=O)CN1CCc2c(sc3ncnc(N/N=C/c4cccc5ccccc45)c23)C1`, the growth was 39.9% (inactive).

For `CCOC(=O)c1cc(C(=O)c2ccc(Cl)cc2)n2ccc(-c3cc[n+](CC(=O)c4ccc(OC)cc4)cc3)cc12`, the growth is 70.9% (inactive). The value for `NS(=O)(=O)Oc1ccc(NC(=O)C2CCCCCC2)cc1` was 103% (inactive); that for `NNC(=O)Oc1c(Cl)cc(Cl)cc1[N+](=O)[O-]` was 113% (inactive).

For the compound `O=C1c2ccccc2C(=O)c2c1ccc(C(Br)Br)c2[N+](=O)[O-]`, the growth is -21.4% (active). The value for `COc1ccc(NC(=O)C2CC3C=CC2C3)c([N+](=O)[O-])c1` (centres undefined) was 93.3% (inactive); that for `CC[C@@H](C(=O)[C@H](C)[C@H](O)[C@@H](C)[C@H]1O[C@H]([C@@H](CC)C(=O)N(CC)CC)CC[C@H]1C)C1O[C@]2(C=C[C@@H](O)[C@]3(CC[C@@](C)([C@H]4CC[C@](O)(CC)[C@H](C)O4)O3)O2)[C@H](C)C[C@@H]1C` (some centres undefined) was 15.9% (inactive). The value for `COc1cc(-c2nn(-c3cccc(NC(=O)NCCNC(=O)c4cccc(C(F)(F)F)c4)c3)cc2-c2ccncc2)ccc1Cl` was 41.4% (inactive); that for `O=C(O)c1cc([N+](=O)[O-])ccc1Oc1ccccc1` was 97.3% (inactive).

With `CCOC(=O)c1cc(C(=O)c2cc(OC)c(OC)c(OC)c2)n2nc(C)ccc12`, the growth is 45.8% (inactive). The value for `CC[C@@H](C(=O)[C@@H](C)[C@@H](O)[C@H](C)[C@@H]1O[C@@H]([C@@H](CC)C(=O)O)CC[C@@H]1C)C1O[C@]2(C=CC(=O)[C@]3(CC[C@@](C)([C@H]4CC[C@](O)(CC)[C@H](C)O4)O3)O2)[C@H](C)C[C@@H]1C` (some centres undefined) was 30.3% (inactive). The value for `Cc1ccc(S(=O)(=O)N(C)CCCCCC(=O)O)cc1` was 110% (inactive); that for `COc1ccc(C2=Cn3c(CCC(=O)c4nc5ccccc5[nH]4)nnc3SC2)cc1` was 92.2% (inactive). The value for `CCCN(CCC)C(=O)[C@H](CC)[C@@H]1CC[C@@H](C)[C@@H]([C@H](C)[C@@H](O)[C@@H](C)C(=O)[C@H](CC)C2O[C@]3(C=C[C@@H](O)[C@]4(CC[C@@](C)([C@H]5CC[C@](O)(CC)[C@H](C)O5)O4)O3)[C@H](C)C[C@@H]2C)O1` (some centres undefined) was -40.3% (active); that for `OCC1OC(n2cnc3c(NCc4ccco4)ncnc32)C(O)C1O` (centres undefined) was -5.65% (active); that for `CC[C@@H](C(=O)[C@H](C)[C@H](O)[C@@H](C)[C@H]1O[C@H]([C@@H](CC)C(=O)O)CC[C@H]1C)C1O[C@]2(C=C[C@@H](O)[C@]3(CC[C@@](C)([C@H]4CC[C@](O)(CC)[C@H](C)O4)O3)O2)[C@H](C)C[C@@H]1C` (some centres undefined) was 17.3% (inactive). Turning to `O=C(/C=C/c1cccc(B(O)O)c1)c1cccc(B(O)O)c1`, the growth was -9.31% (active). The value for `Cc1ccc(Cl)cc1NC(=O)CCl` was 98.5% (inactive); that for `COc1cc(/C=C/c2cc(/C=C/c3ccc(O)c(OC)c3)nc(N)n2)ccc1O` was 3.39% (active); that for `C/C(=N\O)c1ccc(NC(=O)CSc2nnc(-c3ccccc3)n2-c2ccccc2)cc1` was 67.9% (inactive). The value for `O=C(NCCCNS(=O)(=O)c1ccc(Cl)cc1)Nc1ccc(-n2cc(-c3ccncc3)c(-c3ccc(Cl)c(O)c3)n2)cc1` was -19.3% (active).
